From PubChem BioAssay
Most compounds without a hit are left out; they make up all but 21% or so of the library.
HCMV inh: inhibitors of human cytomegalovirus; HFF cells, HCMV-luciferase reporter, 72 h; stronger effect = lower value; activity change, negative = inhibition, % at 57.5 µM; hit rate 4.5% among 410,000; in the data active = activity change below about -60%; inconclusive = no clear call, values can overlap the other calls; inactive = above about -39%; note: % is set by controls: 0 for no effect and ±100 for the full control effect
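Screen run at 2 compound doses on HFFs infected with reporter HCMV, MOI 1 PFU/cell. Luciferase activity from cell lysates at 72 h post infection gave inhibition relative to buffer-only and Salinomycin wells.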
Pf growth 96h: inhibits malaria parasite growth, 96 h | P. falciparum luciferase reporter growth, 96 h | Potency, µM (highest dose often 28.7 µM), inactives show top-dose activity change, negative = inhibition, most hits filed as inhibitors | hit rate 6.9% among 320,000 | AID 504834; note: potency is the fitted concentration of half-maximal effect; % is set by controls: 0 for no effect and ±100 for the full control effect
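96 h incubation, 37 C, 5% CO2, of luciferase-reporter P. falciparum-infected RBCs (2% hematocrit, 0.05% parasitemia final) with test compounds; endpoint luminescence.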
Shiga toxin inh: inhibitors of Shiga toxin in Vero cells; inhibition, % at 38.7 µM; hit rate 9.2% among 290,000; AID 2315; Vero cells, Shiga toxin protein synthesis inhibition reporter; in the data active = inhibition mostly above about 28%, no sharp cut-off; inactive = mostly below about 43%; note: 0% is about no effect
HCV inh: blocks hepatitis C virus | Huh7.5.1 HCVcc-Cre infection, luciferase reporter, 44 h | Potency, µM (titrated, usually from 41.8 µM), inactives show at the top dose activity change, negative = inhibition, usual class: inhibitors | hit rate 3.4% among 340,000; note: potency is the fitted concentration of half-maximal effect; % is set by controls: 0 for no effect and ±100 for the full control effect
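1,000 cells/well; 4 h culture; + compound; + HCVcc-Cre (~0.5 moi); 44 h; luciferase substrate, RT 15 min; read 15 sec.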
Pf growth 48h: inhibits P. falciparum growth in the first generation, 48 h. P. falciparum luciferase growth in erythrocytes, 48 h. Potency, µM (doses to about 28.7 µM), for inactives: top-dose activity change, negative = inhibition, usual class: inhibitors. hit rate 5.9% among 310,000. AID 504832; note: potency is the fitted concentration of half-maximal effect; % is set by controls: 0 for no effect and ±100 for the full control effect
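Parasite viability was followed by luminescence of a genomically integrated firefly luciferase. Cultures held 0.1% parasitemia at 2% hematocrit (final), incubated under 5% CO2 at 37 C.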
Cycloheximide cs: counter-screen for Shiga toxin inhibitors: cycloheximide protein synthesis inhibition; cell reporter, cycloheximide protein synthesis inhibition counterscreen; max response, %; hit rate 12% among 300,000; AID 2314; in the data active = max response mostly above about 13%, no sharp cut-off; inactive = mostly below about 14%; note: read at 38.3 µM for the half of the compounds with a filed dose; 0% is about no effect
Active calls of the source: *; i = inactive; ? = inconclusive; . = not tested or not shown; + = active, no number; [ ] = dose if it differs, or a comment. Unless noted, calls come from the whole dose curve; as a rule, active = well fitted inhibition curve with a large enough effect; inconclusive = small, poorly fitted or top-dose-only effect, or another doubt; inactive = no such curve, though single readings can be large or run the other way.

SMILES	HCMV inh	Pf growth 96h	Shiga toxin inh	HCV inh	Pf growth 48h	Cycloheximide cs
CC(=O)N/C(=C/c1ccc2c(c1)OCO2)C(=O)O	-18	-8%	8	-8%	0%	1
CCOC(=O)c1cn2nc(SCc3ccccc3)nc2nc1C	16	10%	52*	-7%	25%	39*
CC(=O)c1cccc(NC(=O)Cc2ccc(NC(=O)N3CCCCc4ccccc43)cc2)c1	11	.	.	.	.	.
COc1ccc(NC(=O)CSc2nc3ccccc3nc2N2CCCCC2)cc1	-17	?	1	-24%	-16%	-2
COc1ccccc1-c1cc2nc(C)cc(C)n2n1	58	60%	57*	11%	44%	17
CN(c1ccc(C(=O)Nc2cccnc2)cc1)S(=O)(=O)c1ccccc1	-71*	33%	3	?	-27%	-2
Oc1c(Cl)c(Cl)c2ncccc2c1Cl	-9	.	.	3%	.	.
Cc1nc(SCC(=O)c2ccc(F)cc2)c([N+](=O)[O-])[nH]1	26	1.9µM*	-18	14%	5%	3
Cc1ccc(NC(=O)c2cccc(S(=O)(=O)N(C)c3ccccc3)c2)cc1S(=O)(=O)N1CCOCC1	-70*	12µM*	-5	4µM*	?	2
Cc1cccc(C)c1Nc1nnc(SCC(=O)NCc2cccs2)s1	-10	?	21	23%	-4%	-3
CSc1ccc(C(=S)N2CCN(C)CC2)cc1	51	46%	10	0%	4%	9
COc1ccc(N2CC(C)Cn3c2nc2c3c(=O)n(Cc3ccc(C)cc3)c(=O)n2C)c(OC)c1 (stereo not given)	-18	?	-23	?	4.7µM*	6
CCSC1=C(C#N)C(c2ccc(Cl)cc2)C2=C(CCCC2=O)N1 (stereo not given)	-10	191%	-5	25µM*	?	-6
CCOC(=O)c1cc(-c2ccccc2)n(-c2cccc(C(=O)Nc3cccc(F)c3)c2)c1C	+	.	.	.	.	.
Nc1cc2nn(-c3ccccc3)nc2cc1Cl	125	-13%	141*	?	i	32*
CC(C)C[C@H]1CN([C@@H](Cc2ccc(O)cc2)CN2CCCC2CN2C(=S)NC[C@@H]2Cc2ccccc2)C(=S)N1CC1CCCCC1 (stereo not given in full)	-12	.	.	.	.	.
OCCN1CCN(C(c2cccs2)c2ccc3cccnc3c2O)CC1 (stereo not given)	.	0%	15	.	2.1µM*	11
CCOc1ccccc1N1CCN(c2nc3ccccc3nc2C(C#N)C(=O)OC(C)C)CC1 (stereo not given)	13	?	-11	?	-11%	-3
COc1ccc(-n2c(Cc3cccn3C)nnc2SCC(=O)N2CCC(C)CC2)cc1	-6	0.37µM*	-9	-15%	?	-4
O=C(CCC(=O)Nc1ccc(Cl)cc1Cl)N/N=C/c1ccc([N+](=O)[O-])o1	-77*	?	38*	?	?	2
N=c1c(C(=O)NCc2ccco2)cc2c(=O)n3ccccc3nc2n1C1CCCC1	9	?	2	?	-18%	7
CCn1c(COc2ccc(Cl)cc2)nnc1SCC(=O)Nc1ccc2c(c1)OCO2	27	10µM*	-4	-4%	10%	-3
[O-][n+]1ccccc1SC/C=C/c1ccccc1	128	?	96*	5%	68%	25*
O=C(CCC1N=C2c3ccccc3N=C(SCC(=O)Nc3cccc(Cl)c3)N2C1=O)NCc1ccco1 (stereo not given)	-24	.	.	.	.	.
CC(Cc1ccccc1)C(=O)Nc1ccc(Br)cc1 (stereo not given)	21	3%	100*	-7%	-21%	36*
SMILES	HCMV inh	Pf growth 96h	Shiga toxin inh	HCV inh	Pf growth 48h	Cycloheximide cs
COc1ccc(CC(=O)N(Cc2ccccc2)c2ccccc2)cc1S(=O)(=O)N1CCOCC1	-16	?	6	?	?	6
Cc1ccc(Cl)c(OCC(=O)Nc2ccccc2N2CCCCC2)c1	?	?	.	-2%	15µM*	.
Cc1cccc(CCNC(=O)C2CCC(=O)N(Cc3ccccc3F)C2)n1 (stereo not given)	110	.	.	17%	.	.
COc1ccc(-c2noc(CNC(=O)c3ccccc3Br)n2)cc1	-63*	.	.	.	.	.
OCCn1cnc2c(SCc3ccccc3)ncnc21	-26	.	.	-1%	.	.
C=CCc1cc(Cl)ccc1OCCOCCNCCOC	8	?	-15	?	-15%	-4
CCCc1nnc(NC(=O)c2ccc(S(=O)(=O)N(C)c3ccccc3OC)cc2)s1	0	13µM*	.	4%	10µM*	.
O=C(CSc1n[nH]c(=O)n1-c1cccnc1)N1CCOCC1	29	43%	4	6%	20%	20*
CCOC(=O)c1ccccc1NC(=O)COC(=O)C1CC(=O)N(CCc2ccccc2)C1 (stereo not given)	-3	11%	.	3%	39%	.
C#CCOc1c(Br)cc(C2C(C(=O)OC)=C(C)NC3=C2C(=O)c2ccccc23)cc1OCC (stereo not given)	-63*	.	.	.	.	.
Cc1ccc2c(c1)C1CN(C)CCC1N2C(=O)Nc1cccc(Cl)c1 (stereo not given)	-6	?	8	?	?	24
COc1cc(CNCCSc2nnnn2C)ccc1OCc1ccccc1C	-13	.	.	.	.	.
C=CC(=O)N1C/C(=C/c2ccc(F)cc2)C(=O)/C(=C\c2ccc(F)cc2)C1	-100*	.	.	?	.	.
COc1cc(/C=C2/SC(N)=NC2=O)ccc1Oc1ccc([N+](=O)[O-])cc1[N+](=O)[O-]	-70*	25%	-10	10%	13%	-4
CC(=O)c1ccc(NC(=S)NNC(=O)NC2CCCCC2)cc1	13	22%	59	5%	16%	21*
Cc1c(C(=O)N(Cc2ccc(Cl)cc2)CC2CCCO2)oc2ccc(F)cc12 (stereo not given)	13	.	.	.	.	.
CCCN1C(=O)CC[C@@H](S(=O)(=O)c2ccccc2)[C@@H]1c1ccccc1	-9	.	.	.	.	.
CCCCN(CC)C(=O)c1c[nH]c2ccc(S(=O)(=O)N(C)c3ccc(Cl)cc3)cc2c1=O	-9	.	.	.	.	.
CC1=C(c2ccc(C(C)C)cc2)S(=O)(=O)N=C1N1CCC(C(=O)NCc2ccc(C)o2)CC1	16	.	.	.	.	.
Cc1nc2ccccc2c(C)c1CC(=O)N(CC(C)C)c1c(N)n(Cc2ccccc2)c(=O)[nH]c1=O	-22	12µM*	.	?	?	.
CN(C)S(=O)(=O)c1cccc(NC(=O)c2ccc(OC(F)(F)F)cc2)c1	-95*	0%	11	?	54%	7
Cc1cn2c(=O)c(S(=O)(=O)N3CCN(c4cc(Cl)ccc4C)CC3)c(C)nc2s1	-2	.	.	.	.	.
COc1ccc(C2=Nn3c(nnc3-c3ccccc3C)SC2)cc1	.	.	-4	.	.	-3
CCOc1ccc(C(=O)c2cn(CC(=O)Nc3ccc(C)c(C)c3)c3ccc(OCC)cc3c2=O)cc1	4	.	.	.	.	.
COc1ccccc1N(C)S(=O)(=O)c1ccc(C(=O)Nc2nc(C)c(C(C)=O)s2)cc1	-1	?	.	2%	12µM*	.
COc1cc(/C=C(\C#N)C(=O)Nc2cccc3ncccc23)ccc1O	.	16%	-10	.	0%	-2
